# Measured values taken from PubChem BioAssay.
# Active and inactive are the calls of the source. Unless noted, no rule for the calls is given here.
# Key:
# [1] = tested on: XIP peptide (Xip251-270) binding; assay: XIP fragment 251-270 binding compounds – biochemical, small-molecule microarray, fluorescence 635/667 nm, 0.1 µg/mL protein, primary screen (AID 1182); details: fluorescent protein binding, 635 nm, higher = more signal, called active from +8 up or from −8 down
# XIP peptide (Xip251-270) = assay: compounds binding XIP fragment 251-270 – biochemical, small-molecule microarray, fluorescence 635/667 nm, 0.5 µg/mL protein, primary screen (AID 1183); details: fluorescence 635 nm, higher = more signal
# [2] = blood-stage malaria parasite viability loss – strain 3D7, DAPI fluorescence, 100 nL, primary screen (AID 1184);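 also: parasites grown inside human red blood cells in medium with human serum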; details: P. falciparum 3D7 growth, 3 d, higher = more signal
# [3] = target: Homeobox protein Hox-A13 (Mus musculus) (UniProt Q62424); assay: disruptors of Hoxa13 oligonucleotide interaction – biochemical, fluorescence polarization, labeled oligonucleotide, primary screen (AID 1185); details: Hoxa13:DNA binding, 15 min, higher = more signal, called active from +8 up or from −8 down
# Sequence of Homeobox protein Hox-A13 (Mus musculus) (Q62424 whole entry, looked up): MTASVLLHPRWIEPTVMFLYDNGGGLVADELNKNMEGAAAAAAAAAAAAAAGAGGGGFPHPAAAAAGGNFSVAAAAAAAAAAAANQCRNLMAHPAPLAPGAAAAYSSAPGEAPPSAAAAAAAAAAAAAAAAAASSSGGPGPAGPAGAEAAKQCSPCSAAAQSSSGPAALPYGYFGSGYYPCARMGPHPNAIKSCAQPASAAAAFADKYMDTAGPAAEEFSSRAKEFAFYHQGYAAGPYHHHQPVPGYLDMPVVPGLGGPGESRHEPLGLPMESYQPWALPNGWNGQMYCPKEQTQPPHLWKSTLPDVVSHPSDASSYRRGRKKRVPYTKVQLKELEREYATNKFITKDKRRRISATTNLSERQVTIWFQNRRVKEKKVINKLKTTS
# [4] = blockers of DNA damage checkpoint Chk1 activation – imaging, HeLa, hydroxyurea, phospho-Chk1 antibody, percent positive cells, primary screen (AID 1186); details: hydroxyurea-induced phospho-Chk1 immunofluorescence imaging, higher = more signal
# [5] = blockers of DNA damage checkpoint Chk1 activation – imaging, HeLa, hydroxyurea, phospho-Chk1 nuclear intensity, primary screen (AID 1187); details: hydroxyurea-induced phospho-Chk1 immunofluorescence imaging, higher = more signal
SMILES,composite z-score [1],composite z-score (XIP peptide (Xip251-270)),z-score [2],z-score [3],z-score [4],z-score [5]
Cc1ccc(S[C@]2(C(=O)NCC(C)C)CC(=O)N(C(C)C)[C@@H]2c2ccc(CO)cc2I)cc1,0.708 (inactive),0.689,-1.12,-2.86 (inactive),-0.187 (inactive),0.023 (inactive)
O=C(NCCN1CCOCC1)[C@@H]1c2ccccc2C(=O)N(CC23CC4CC(CC(C4)C2)C3)[C@H]1c1ccc(CO)cc1,0.238 (inactive),0.771,-1.32,-5.14 (inactive),0.333 (inactive),0.707 (inactive)
O=C1NC(=O)C2C1C=CC(C(O)C(O)CO)N2Nc1ccccn1 (stereo not drawn),-0.325 (inactive),0.129,0.488,-0.781 (inactive),-0.163 (inactive),-0.239 (inactive)
COC(=O)C1=CC(c2ccc(CO)cc2)=CC(C2CC2)N(Cc2cc3c(cc2Br)OCO3)C=C1C(=O)OC (stereo not drawn),1.59 (inactive),0.859,-2.29,-5.19 (inactive),0.0404 (inactive),-0.0211 (inactive)
COC(=O)C(CC#Cc1ccc2c(c1)[C@]1(C(=O)N2)[C@H](C(=O)NC[C@H](O)c2ccccc2)[C@H]2C(=O)O[C@H](c3ccccc3)[C@H](c3ccccc3)N2[C@@H]1c1ccc(O)cc1)C(=O)OC,0.321 (inactive),0.418,-1.05,-3.56 (inactive),0.288 (inactive),0.557 (inactive)
COC(=O)c1ccc(OC)c(/C=C\CC(OC(=O)c2ccncc2)c2ccccc2)c1 (stereo not drawn),0.601 (inactive),0.146,-1.33,-5.02 (inactive),-0.843 (inactive),-0.432 (inactive)
C=C[C@H](OC)[C@@H](O)c1ccc(OC)c(O)c1,-1.51 (inactive),1.1,-0.874,-1.36 (inactive),0.171 (inactive),0.705 (inactive)
CC(=O)NCCCC[C@@H]1NC(=O)[C@H]2C[C@@H](C(=O)NCCCCCN)[C@@H](c3ccc(O)cc3)N2C1=O,0.222 (inactive),0.562,0.0481,-2.29 (inactive),0.32 (inactive),-0.163 (inactive)
C[C@]1(C(=O)NC2CC2)c2ccccc2C(=O)N(Cc2cc(F)cc(C(F)(F)F)c2)[C@H]1c1ccc(CO)cc1,0.431 (inactive),0.883,0.0713,-3.51 (inactive),0.361 (inactive),0.529 (inactive)
CCOC(=O)C[C@H]1[C@H](OC(=O)c2ccc(-c3ccccc3)cc2)[C@@H](NC(=O)c2ccc(-c3ccccc3)cc2)c2cc(OCCCO)ccc2N1C(=O)c1ccccc1,1.11 (inactive),0.426,-0.482,-1.22 (inactive),-0.166 (inactive),0.205 (inactive)
COCCOC(=O)N1C(=O)[C@@]2(c3cc(C#CC4=CCCCC4)ccc31)[C@H](c1ccc(O)cc1)N1[C@H](c3ccccc3)[C@H](c3ccccc3)OC(=O)[C@H]1[C@@H]2C(=O)N1CCc2cc(OC)c(OC)cc2C1,2.12 (inactive),0.556,-2.06,0.0698 (inactive),0.301 (inactive),0.404 (inactive)
O=C(N1CCOCC1)[C@]1(CCS(=O)(=O)c2ccccc2)N=C(c2ccc(OCCCO)cc2)O[C@@H]1c1ccccc1,1.24 (inactive),0.717,-2.21,-4.54 (inactive),-0.141 (inactive),0.0352 (inactive)
COC(=O)[C@@]1(Cc2ccccc2)[C@H]2c3cc(C(=O)N(C)C)n(Cc4ccc(Cl)c(C(F)(F)F)c4)c3C[C@H]2CN1C(=O)c1ccccc1,0 (inactive),0.485,-1.47,-2.73 (inactive),0.435 (inactive),0.444 (inactive)
C=CCOC(=O)[C@@H]1[C@H]2C(=O)O[C@H](c3ccccc3)[C@H](c3ccccc3)N2[C@H](c2ccc(OCCOC(=O)[C@@H]3C[C@@H]4C(=O)N[C@@H](CC(C)C)C(=O)N4[C@@H]3c3ccc(O)cc3)cc2)[C@@]12C(=O)Nc1ccc(I)cc12,0.78 (inactive),0.761,-1.51,0.374 (inactive),-0.926 (inactive),-0.838 (inactive)
COc1c(C)cc(-c2cc3c(c(CCc4ccccc4)n2)[Si](C(C)C)(C(C)C)O[C@H]3c2ccccc2)cc1C,-0.0596 (inactive),0.0209,-2.29,1.6 (inactive),-0.0936 (inactive),0.0911 (inactive)
C=C(COC)/C(=C/C[C@@H](OC(=O)c1ccncc1)c1ccccc1OCCO)c1cnc2ccccc2c1,0.882 (inactive),0.745,-3.1,-4.25 (inactive),0.112 (inactive),-0.291 (inactive)
CCCCCCc1nc(-c2ccc(OC)nc2)c(C)c2c1[Si](C(C)C)(C(C)C)OC2,-0.186 (inactive),-0.7,-2.14,0.384 (inactive),-0.531 (inactive),0.0171 (inactive)

SMILES,composite z-score [1],composite z-score (XIP peptide (Xip251-270)),z-score [2],z-score [3],z-score [4],z-score [5]
COCCOC(=O)N1C(=O)[C@@]2(c3cc(C#CCC(C(=O)OC)C(=O)OC)ccc31)[C@H](c1ccc(O)cc1)N1[C@H](c3ccccc3)[C@H](c3ccccc3)OC(=O)[C@H]1[C@@H]2C(=O)N1CCc2cc(OC)c(OC)cc2C1,0.406 (inactive),0.803,-2.15,-1.37 (inactive),-0.0407 (inactive),0.46 (inactive)
CCCC=C(CCC)[C@@H](NC(=O)c1ccc(C(=O)OC)cc1)c1ccc(C(=O)OC)cc1,-0.0958 (inactive),-0.345,-0.685,-2.06 (inactive),0.151 (inactive),-0.745 (inactive)
C=CCNC(=O)[C@H]1[C@@H]2C(=O)O[C@@H](c3ccccc3)[C@@H](c3ccccc3)N2[C@@H](c2ccc(OCCO)cc2)[C@]12C(=O)Nc1ccc(C#Cc3ccc(OC)cc3)cc12,0.43 (inactive),0.773,-2.39,-0.279 (inactive),0.165 (inactive),0.202 (inactive)
[N-]=[N+]=NCc1ccccc1[C@H]1OC(c2ccc(OCCCO)cc2)=N[C@@]1(Cc1ccccc1N=[N+]=[N-])C(N)=O,-0.19 (inactive),0.599,-0.885,-6.25 (inactive),0.052 (inactive),0.516 (inactive)
Cc1ccc(N2C(=O)c3ccccc3[C@@H](C(=O)NCCN3CCOCC3)[C@@H]2c2ccc(CO)cc2)nc1,0.0616 (inactive),0.669,1.41,-1.67 (inactive),0.0197 (inactive),0.274 (inactive)
C=CC[C@]1(C(N)=O)N=C(c2ccc(OCCCO)cc2)O[C@H]1c1ccccc1N=[N+]=[N-],1.26 (inactive),0.688,-1.98,-5.2 (inactive),-0.37 (inactive),-0.532 (inactive)
CN1C(=O)C2CC=C(C3=CCO[C@@H]3[C@H]3CCCN3S(=O)(=O)c3ccccc3[N+](=O)[O-])CC2C1=O (stereo partly drawn),0.162 (inactive),0.728,0.561,-6.57 (inactive),-0.0719 (inactive),0.234 (inactive)
CCCCN1CC=CC23O[C@@H]4/C=C\CCCOC(=O)C4[C@H]2C(=O)N(CCCCCCO)[C@@H]3C1=O (stereo partly drawn),0.723 (inactive),0.803,-0.165,-4.71 (inactive),-0.624 (inactive),-0.137 (inactive)
C=CCNC(=O)[C@H]1[C@@H]2C(=O)O[C@@H](c3ccccc3)[C@@H](c3ccccc3)N2[C@@H](c2ccc(OCCO)cc2)[C@]12C(=O)N(C(=O)OCCOC)c1ccc(C#CCC(C(=O)OC)C(=O)OC)cc12,0.275 (inactive),0.734,-1.82,-0.253 (inactive),0.338 (inactive),0.475 (inactive)
CC(C)c1ccc(NN2C(C(O)c3ccccc3)C=CC3C(=O)N(c4ccccc4)C(=O)C32)cc1 (stereo not drawn),0.542 (inactive),0.602,-0.164,-1.36 (inactive),-1.43 (inactive),-1.77 (inactive)
CN1C(=O)C2C=CC(C(O)c3ccc([N+](=O)[O-])cc3)N(Nc3ccccc3)C2C1=O (stereo not drawn),0.924 (inactive),0.818,-0.219,-4.24 (inactive),0.533 (inactive),0.397 (inactive)
O=C1O[C@H](c2ccccc2)[C@H](c2ccccc2)N2[C@H]1[C@@H](C(=O)N1CCCCCCC1)[C@]1(C(=O)Nc3ccc(C#CCCO)cc31)[C@H]2c1ccc(O)cc1,4.41 (inactive),0.976,-0.189,1.85 (inactive),-0.323 (inactive),-0.279 (inactive)
C[C@]12C(=O)N(CCO)[C@@H]3C(=O)N(c4ccc(Cl)cc4)CC=CC31O[C@@H]1/C=C\CCCOC(=O)C12 (stereo partly drawn),-0.0502 (inactive),0.913,-1.39,-3.46 (inactive),0.245 (inactive),0.129 (inactive)
COCCOC(=O)N1C(=O)[C@@]2(c3cc(C#CCNC(N)=O)ccc31)[C@H](C(N)=O)[C@H]1C(=O)O[C@H](c3ccccc3)[C@H](c3ccccc3)N1[C@@H]2c1ccc(O)cc1,0.201 (inactive),-0.532,1.75,-3.48 (inactive),0.319 (inactive),0.888 (inactive)
CCOC(=O)C1=CCC(c2cccn2C(=O)OC(C)(C)C)N(S(=O)(=O)c2ccc(C)cc2)C1 (stereo not drawn),0.153 (inactive),0.732,-1.62,0.323 (inactive),-1.06 (inactive),-1.18 (inactive)
COc1cccc(C)c1NC(=O)O[C@H]1[C@H](OC(=O)Nc2ccc3c(c2)OCO3)[C@H](OC(=O)Nc2ccc3c(c2)OCO3)[C@@H](OC)O[C@@H]1CO,0.574 (inactive),0.798,-2.29,-7.67 (inactive),-0.698 (inactive),-1.29 (inactive)
